{"source": "PubChem BioAssay AID602364", "about": "(National Center for Advancing Translational Sciences (NCATS), 2012)", "note": "Results filed as inconclusive are left out. Activity calls are given as the source filed them. Calls follow the shape of the dose curve; as a rule, active = well fitted inhibition curve with a large enough effect; inconclusive = small, poorly fitted or top-dose-only effect; inactive = flat fitted curve, though single readings scatter."}
{"biological_target": "Luciferin 4-monooxygenase (Photinus pyralis) (UniProt P08659)", "sequence (P08659 whole entry, looked up)": "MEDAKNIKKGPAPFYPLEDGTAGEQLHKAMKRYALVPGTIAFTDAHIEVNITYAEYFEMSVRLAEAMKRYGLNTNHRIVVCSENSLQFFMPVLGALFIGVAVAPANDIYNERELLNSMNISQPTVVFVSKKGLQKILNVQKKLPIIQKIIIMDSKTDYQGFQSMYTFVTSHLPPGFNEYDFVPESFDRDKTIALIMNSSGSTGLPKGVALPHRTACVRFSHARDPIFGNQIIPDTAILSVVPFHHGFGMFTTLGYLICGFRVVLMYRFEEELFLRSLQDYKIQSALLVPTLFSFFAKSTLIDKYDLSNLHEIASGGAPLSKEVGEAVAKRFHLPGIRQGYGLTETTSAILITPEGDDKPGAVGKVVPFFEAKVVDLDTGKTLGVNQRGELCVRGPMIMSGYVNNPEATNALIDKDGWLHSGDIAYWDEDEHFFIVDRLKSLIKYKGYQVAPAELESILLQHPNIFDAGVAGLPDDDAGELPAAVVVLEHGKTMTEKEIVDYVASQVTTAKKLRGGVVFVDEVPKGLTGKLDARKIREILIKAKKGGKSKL", "experiment": "FLuc inhibitory activity for the follow-up compounds in a biochemical assay with 1mM ATP", "conditions": "purified P. pyralis luciferase, luminescence; series mostly up to 57.5 µM", "description": "NCGC Assay Overview: Firefly (Photinus pyralis) luciferase is one of the most commonly used transcriptional reporters. It is considered one of the more dynamically responsive reporters - that is, responsive to changes in reporter transcription - as it requires no post-translational modifications and is enzymatically active directly after protein synthesis (Wood, 1998). With no endogenous expression in mammalian cells and without the requirement of external excitation, it offers very little background signal, thus generally providing excellent signal to background for most assays. Previous profiling work to determine the prevalence of compounds that affect FLuc enzymatic activity (PubChem AID 411) identified that ~3% of the MLSMR library (then at ~72K) inhibited FLuc. […] Of the compounds identified in this profile that inhibited FLuc, 151 compounds were selected for further analysis, in an effort to better understand their mode of inhibiting FLuc. The assay described here was to determine the activity of the compounds in a FLuc assay that contained a KM concentration of D-luciferin and a high concentration (1mM) of ATP.\nNCGC Assay Protocol Summary: Reagents: 50mM Tris acetate, pH 7.5; 10mM Mg acetate; 10uM D-luciferin (Sigma #L9504); 1mM ATP; 0.01% Tween-20; 0.05% BSA; 10nM P. pyralis luciferase (Sigma #L9506) Control compounds used were two known firefly luciferase inhibitors (3-(5-(3-chlorophenyl)-1,2,4-oxadiazol-3-yl)benzoic acid and 5-(2-fluorophenyl)-3-phenyl-1,2,4-oxadiazole), and DMSO. Three microliters containing firefly luciferase substrates in buffer (final concentrations: 50mM Tris acetate, pH 7.5, 10mM Mg acetate, 0.01% Tween-20, 0.05% BSA, 10uM D-luciferin, 1mM ATP) are dispensed into each well of a Greiner white, solid-bottom 1536-well format plate using a flying reagent dispenser (FRD). These assay plates were then treated with 23nL of compound or DMSO using a Kalypsys pin tool, which allows for delivery of a 12-point intraplate titration of each compound to the assay plate (quantitative HTS), with a final compound concentrations ranging from approximately ~60uM to 0.3nM. One microliter of firefly luciferase in […] Tris-acetate buffer was then delivered by FRD to each well for a final enzyme concentration of 10nM. Luciferase activity was then measured using a ViewLux CCD imager (PerkinElmer), with an average exposure time of 2-30 seconds (2X binning, medium/high gain)."}
{"compound": "COc1ccc2nc(NC(=O)Cc3cccs3)sc2c1", "Potency": "4.11 µM (active)"}
{"compound": "O=C(O)c1ccc(NC(=O)c2ccccc2NC(=O)c2ccccc2Br)cc1", "Potency": "inactive"}
{"compound": "Cc1ccc2nc(-c3ccc(NC(=O)CN4CCN(C(=O)c5ccco5)CC4)cc3)sc2c1", "Potency": "4.11 µM (active)"}
{"compound": "O=C(Nc1c(Cl)cc(Cl)cc1-c1nc2ccccc2s1)c1ccc(Br)o1", "Potency": "inactive"}
{"compound": "Cc1c(NC(=O)c2cc(-n3cnnc3)ccc2Cl)cccc1-c1nc2ccccc2s1", "Potency": "2.91 µM (active)"}
{"compound": "O=C(O)c1cccc(NC(=O)c2cccc(S(=O)(=O)N3CCc4ccccc43)c2)c1", "Potency": "18.3 µM (active)"}
{"compound": "Cc1ccc(C(=O)Nc2cccc(C(=O)O)c2)cc1S(=O)(=O)N1CCOCC1", "Potency": "3.26 µM (active)"}
{"compound": "Cc1ccc(C(=O)Nc2ccc(C(=O)O)cc2)cc1S(=O)(=O)Nc1ccccc1", "Potency": "inactive"}
{"compound": "Cc1ccc(C(=O)O/N=C(\\N)c2ccccn2)c(Cl)c1", "Potency": "0.0046 µM (active)"}
{"compound": "COc1ccc(C(=O)Nc2ccccc2-c2nc3ccccc3s2)c(OC)c1", "Potency": "inactive"}
{"compound": "COc1c(C)cccc1C(=O)Nc1ccc(-c2nc3ccccc3s2)c(Cl)c1", "Potency": "inactive"}
{"compound": "O=C(O)c1cccc(NC(=O)c2cccc(NC(=O)C3CCCO3)c2)c1", "note": "(stereo not given)", "Potency": "4.11 µM (active)"}
{"compound": "COc1ccccc1C(=O)Nc1ccc(C(=O)O)cc1", "Potency": "inactive"}
{"compound": "Nc1ccc(-c2nc3ccc(N)cc3s2)cc1", "Potency": "0.103 µM (active)"}
{"compound": "O=C(Nc1cccc(-c2nc3ccccc3s2)c1)C1=COCCO1", "Potency": "25.9 µM (active)"}
{"compound": "C/C(=N\\NC(=O)c1ccccc1NC(=O)c1ccc(Cl)cc1)c1ccncc1", "Potency": "0.146 µM (active)"}
{"compound": "CCCOc1cccc(C(=O)Nc2ccc(-c3nc4ccccc4s3)c(Cl)c2)c1", "Potency": "inactive"}
{"compound": "CCOc1ccc2nc(NC(=O)c3ccoc3C)sc2c1", "Potency": "0.13 µM (active)"}
{"compound": "CCOc1ccc2nc(NC(=O)Cc3cccs3)sc2c1", "Potency": "3.66 µM (active)"}
{"compound": "CCn1c(C)nc2cc(-c3nc4n(n3)Cc3ccccc3-4)ccc21", "Potency": "0.0326 µM (active)"}
{"compound": "O=C(Nc1ccccc1C(=O)O)c1cc(S(=O)(=O)Nc2ccccc2)ccc1Cl", "Potency": "inactive"}
{"compound": "COc1ccc(Br)cc1C(=O)Nc1ccc(C(=O)O)cc1", "Potency": "inactive"}
{"compound": "CC(C)CC(=O)Nc1cccc(C(=O)Nc2ccccc2C(=O)O)c1", "Potency": "18.3 µM (active)"}
{"compound": "O=C(Nc1ccccc1C(=O)O)c1cccc(NC(=O)c2ccco2)c1", "Potency": "18.3 µM (active)"}
{"compound": "O=C(Nc1ccccc1C(=O)O)c1cccc(C(=O)Nc2ccccc2C(=O)O)c1", "Potency": "11.6 µM (active)"}
{"compound": "Cc1ccc(C(=O)O/N=C(\\N)c2ccccn2)cc1", "Potency": "0.0073 µM (active)"}
{"compound": "O=C(O)c1cccc(NC(=O)c2ccc(COc3ccc(Cl)cc3)cc2)c1", "Potency": "3.66 µM (active)"}
{"compound": "Cc1c(C)c2ccc(OCC(=O)Nc3ccccn3)c(C)c2oc1=O", "Potency": "0.0082 µM (active)"}
{"compound": "O=C(Cc1ccccc1)Nc1ccc(C(=O)Nc2ccccc2C(=O)O)cc1", "Potency": "20.6 µM (active)"}
{"compound": "Cc1ccc(S(=O)(=O)N2CCOCC2)cc1C(=O)Nc1ccccc1C(=O)O", "Potency": "inactive"}
{"compound": "CCOc1ccc2nc(NC(=O)c3cc([N+](=O)[O-])ccc3N3CCOCC3)sc2c1", "Potency": "inactive"}
{"compound": "O=C(O)c1cccc(NC(=O)c2cccc(S(=O)(=O)N3CCCCC3)c2)c1", "Potency": "2.31 µM (active)"}
{"compound": "Nc1ccccc1-c1nc2ccccc2s1", "Potency": "2.91 µM (active)"}
{"compound": "O=C(Nc1ccccc1C(=O)O)c1cccc(NC(=O)c2ccccc2Br)c1", "Potency": "36.6 µM (active)"}
{"compound": "CCOc1ccc2nc(NC(=O)c3ccccn3)sc2c1", "Potency": "0.13 µM (active)"}
{"compound": "Cn1c(N/N=C/c2cc3ccccc3nc2Cl)nc2ccccc21", "Potency": "14.6 µM (active)"}
{"compound": "COc1ccc(-c2cccc(C(=O)Nc3cccc(C(=O)O)c3)c2)cc1", "Potency": "5.8 µM (active)"}
{"compound": "CC(C)Oc1ccc(C(=O)Nc2ccc(-c3nc4ccccc4s3)cc2)cc1", "Potency": "inactive"}
{"compound": "CCOc1ccc2nc(NC(=O)c3ccccc3)sc2c1", "Potency": "0.0919 µM (active)"}
{"compound": "COc1ccc2nc(NC(=O)CCc3nc(-c4ccccc4F)no3)sc2c1", "Potency": "inactive"}
